# Results filed as inconclusive are left out. Active and inactive are the calls of the source. Calls follow the shape of the dose curve; as a rule, active = well fitted inhibition curve with a large enough effect in the repeat runs; inconclusive = weak or mixed curves; inactive = no such curve, though single readings can be large or run the other way.
# Target: Cytochrome P450 2C9 (Homo sapiens) (UniProt P11712)
# Assay: Cytochrome P450 family 2 subfamily C member 9 (CYP2C9) small molecule antagonists: luciferase biochemical (cell-free) qHTS assay (AID 1645842); also: nearly all actives have a fitted effect of over 55% in size
# Conditions: P450-Glo CYP2C9 enzyme assay, luciferin luminescence; series mostly up to 57.4 µM
# Procedure: National Center for Advancing Translational Sciences [NCATS] Assay Overview: Cytochrome P450 (CYP) enzymes are membrane-bound hemeproteins that play a key role in metabolism of drugs and xenobiotics. Assaying the effect of chemicals on CYP isozymes is useful to minimize the adverse drug reactions and toxicities in drug development process. Chemical compounds were tested for their effect on CYP enzyme activities by using P450-Glo (TM) screening systems (Promega Corporation, Madison, WI). These systems provide a luminescent method containing proluciferin substrates and are converted to luciferin products by CYP isozymes. The luciferin products formed are detected with a luciferin detection reagent, and the amount of light produced is proportional to CYP activity. P450-Glo (TM) CYP2C9 screening system (Catalog. No. V9790) was used to detect the compounds that interfere in CYP2C9 activity.
# Assay Protocol Summary: Two ul of enzyme-substrate mix supplemented with 0.4% Bovine Serum Albumin was dispensed into medium binding white/solid 1536-well plates (Greiner Bio-One North America Inc., Monroe, NC) using a Flying Reagent Dispenser (FRD, Aurora Discovery, San Diego, CA). […] The assay plates were incubated at room temperature for 10 min. Then 2 ul of NADPH regeneration solution was added to each well of the assay plates using an FRD and incubated at 37C for 1 h. The reaction was stopped by adding 4 ul of detection reagent using an FRD and after 20 min incubation at room temperature, the luminescence signal was measured using a ViewLux plate reader (Perkin Elmer, Shelton, CT). Data were expressed as relative luminescence units.
# Potency is read from the fitted curve at half-maximal effect.
# Cytochrome P450 2C9 (Homo sapiens), sequence (P11712 whole entry, looked up): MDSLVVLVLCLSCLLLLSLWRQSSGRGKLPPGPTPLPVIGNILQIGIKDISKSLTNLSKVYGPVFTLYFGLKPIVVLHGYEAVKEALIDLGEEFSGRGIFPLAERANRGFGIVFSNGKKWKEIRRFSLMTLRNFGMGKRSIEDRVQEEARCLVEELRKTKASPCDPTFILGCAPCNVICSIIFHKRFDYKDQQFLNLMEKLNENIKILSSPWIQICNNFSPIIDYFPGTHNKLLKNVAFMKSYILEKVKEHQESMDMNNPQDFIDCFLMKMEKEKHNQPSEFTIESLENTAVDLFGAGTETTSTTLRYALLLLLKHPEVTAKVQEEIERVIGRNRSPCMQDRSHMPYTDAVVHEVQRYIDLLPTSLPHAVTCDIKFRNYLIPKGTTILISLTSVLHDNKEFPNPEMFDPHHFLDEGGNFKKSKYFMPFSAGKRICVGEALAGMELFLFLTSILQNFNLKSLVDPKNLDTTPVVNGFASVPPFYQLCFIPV
row,Structure (SMILES),Potency
1,OC[C@@H](O)C(O)[C@@H](O)CO (stereo not given in full),inactive
2,O=C(CC1N=C2c3ccccc3N=C(SCc3ccc(Cl)cc3)N2C1=O)NCCc1ccccc1 (stereo not given),1.9 µM (active)
3,Cc1ccccc1CNC(=O)CCCn1c(=O)c2cccn2c2ccccc21,9.52 µM (active)
4,Cc1cc(NC(=O)C2CCN(S(=O)(=O)c3ccc4[nH]c(=O)oc4c3)CC2)ccc1Br,0.425 µM (active)
5,Cc1ccc(Nc2nc3ccccc3c3nnc(C)n23)c(C)c1,5.35 µM (active)
6,Cc1cccc(NC(c2cccc(Cl)c2)c2ccc3cccnc3c2O)n1 (stereo not given),28.2 µM (active)
7,COc1ccc(CNC(=O)Nc2ccc3c(c2)N(C)C(=O)c2ccccc2S3)cc1OC,inactive
8,COc1ccc(NC(=O)C2CCCN(c3nnc(C)c4c(C)n(-c5ccccc5)nc34)C2)cc1Cl (stereo not given),5.35 µM (active)
9,CCC(=O)N1CCc2cc(S(=O)(=O)NC(Cc3ccccc3)C(=O)NCc3cccc(OC)c3)ccc21 (stereo not given),12 µM (active)
10,COc1ccc(CCNc2nc(SCc3ccccc3F)nc3ccccc23)cc1OC,0.849 µM (active)
11,CCn1cc2nc(SCC(=O)Nc3ccc(OC)c(OC)c3)n(Cc3ccc(Cl)cc3)c(=O)c2n1,3.79 µM (active)
12,CCOC(=O)c1ccc(N2C(=O)c3n[nH]c(-c4ccco4)c3C2c2ccc(C)cc2)cc1 (stereo not given),2.39 µM (active)
13,COc1cc(Cl)c(C)cc1NC(=O)CSc1ncc(S(=O)(=O)c2ccc(C(C)(C)C)cc2)c(=O)[nH]1,0.425 µM (active)
14,Cc1cccc(N2CCN(C(=O)CCC(=O)NNc3nc4ccccc4c4nc(C)nn34)CC2C)c1 (stereo not given),9.52 µM (active)
15,CC1=C(C(=O)Nc2cccc(-c3ccn[nH]3)c2)C(c2ccccc2Cl)N=C(Nc2nc3ccccc3o2)N1 (stereo not given),0.477 µM (active)
16,CC(C)[C@H]1CC[C@H](C)C[C@H]1O,inactive
17,COc1ccc(CC(=O)Nc2c(C(=O)N3CCN(c4ccccc4F)CC3)oc3ccccc23)cc1OC,inactive
18,Cc1ncc(Cl)cc1NCc1ccc(C(=O)N[C@@H](CC2CCCC2)C(=O)NC2CC2)s1,8.49 µM (active)
19,CNC(=O)c1ccc(CSc2nc3ccncc3n2Cc2ccc(C)cc2)cc1,7.56 µM (active)
20,CCOC(=O)c1ccc(Nc2nc3nonc3nc2Nc2cccc(C)c2C)cc1,inactive

row,Structure (SMILES),Potency
1,Nc1ccn(C2O[C@H](CO)[C@@H](O)[C@@H]2O)c(=O)n1 (stereo not given in full),inactive
2,CCN1CCN(CCCNC(=O)c2cc3c(s2)-c2c(C)cccc2OC3)CC1,inactive
3,O=C(CSc1nc2ccccc2n1Cc1cccc(F)c1)N1CCN(c2ccc(F)cc2)CC1,3.38 µM (active)
4,Cc1cccn2c(=O)cc(CSc3nnc(NC(=O)COc4ccccc4)s3)nc12,6.74 µM (active)
5,CCCCCCCCCCCCCCCCNc1ccc(C(=O)O)cc1,inactive
6,CCNC(=O)N1CCN(C(=O)c2cnc3cc(OC)ccc3c2N2CCC(C)(C#N)CC2)CC1,2.39 µM (active)
7,C=CCNCCCCCC[N+](C)(C)C,inactive
8,COc1cccc(CNCc2cccn2-c2nnc(N3CCN(c4ccccc4)CC3)s2)c1,9.52 µM (active)
9,COc1cccc(C(=O)NC(c2ccc(Cl)cc2)c2cc(Cl)c3cccnc3c2O)c1 (stereo not given),23.9 µM (active)
10,CC1(C#N)CCN(c2c(C(=O)N3CCC(C(=O)C4CC4)CC3)cnc3ccc(F)cc23)CC1,1.9 µM (active)
11,Cc1ccc(S(=O)(=O)N[C@@H]2CCCC[C@H]2O)cc1,inactive
12,Cc1c(Cl)cccc1NC(=O)Cn1cc(C(=O)C2CCCCC2)c2ccccc21,2.13 µM (active)
13,CCOc1ccc(CNC(=O)Cn2c(=O)c3cccn3c3ccc(F)cc32)cc1OC,inactive
14,O=C(CCCCCn1c(=O)c2sccc2n(CC(=O)Nc2cccc(Cl)c2)c1=O)NCc1ccc2c(c1)OCO2,0.239 µM (active)
15,O=C(CSc1nnc(-c2cccc(F)c2)c(-c2cccc(F)c2)n1)NC1CCCCC1,1.51 µM (active)
16,Cc1nnc(N2CCC(C(=O)NCCc3ccccc3Cl)CC2)c2nn(-c3ccccc3)c(C)c12,1.9 µM (active)
17,COc1ccc(CNC(=O)c2nc(SCc3ccccc3F)ncc2Cl)cc1,inactive
18,CC1(C#N)CCN(c2c(C(=O)N3CCN(C(=O)N4CCCC4)CC3)cnc3c(F)cc(F)cc23)CC1,12 µM (active)
19,Cc1ccc(NC(=O)Cn2cc(C(=O)c3ccco3)c3ccccc32)c(C)c1,0.849 µM (active)
20,CN(C)[S+](=O)([O-])c1ccc([S+](=O)([O-])N(Cc2cccs2)Cc2ccccc2Cl)cc1,3.79 µM (active)
